# According to ChEMBL document CHEMBL2218924, “A broad activity screen in support of a chemogenomic map for kinase signalling research and drug discovery” (Biochem J, 2013):
# Tests used:
# [1] = target: Tyrosine-protein kinase SYK (Homo sapiens) (UniProt P43405); conditions: at 10 µM
# [2] = target: T1, Mitogen-activated protein kinase kinase kinase 7 (Homo sapiens) (UniProt O43318); conditions: at 1 µM
# T1 sequence (whole entry): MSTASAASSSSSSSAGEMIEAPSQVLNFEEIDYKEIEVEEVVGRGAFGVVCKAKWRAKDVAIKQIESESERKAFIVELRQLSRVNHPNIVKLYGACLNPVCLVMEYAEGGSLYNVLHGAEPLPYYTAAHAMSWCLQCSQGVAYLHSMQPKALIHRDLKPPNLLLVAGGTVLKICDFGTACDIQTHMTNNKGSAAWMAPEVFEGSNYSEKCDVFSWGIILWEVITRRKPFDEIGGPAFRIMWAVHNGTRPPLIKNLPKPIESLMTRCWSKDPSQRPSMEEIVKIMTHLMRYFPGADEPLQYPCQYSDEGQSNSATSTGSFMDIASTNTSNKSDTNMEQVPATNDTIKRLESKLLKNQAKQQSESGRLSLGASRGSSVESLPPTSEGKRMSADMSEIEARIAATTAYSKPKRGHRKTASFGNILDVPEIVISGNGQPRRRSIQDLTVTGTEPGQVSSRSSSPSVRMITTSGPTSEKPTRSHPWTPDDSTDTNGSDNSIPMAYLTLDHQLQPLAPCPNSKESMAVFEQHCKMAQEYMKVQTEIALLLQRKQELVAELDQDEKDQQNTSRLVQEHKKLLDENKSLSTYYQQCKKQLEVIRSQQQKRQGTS
# [3] = target: T1, Mitogen-activated protein kinase kinase kinase 7 (Homo sapiens); conditions: at 10 µM
# [4] = target: T2, Serine/threonine-protein kinase TAO1 (Homo sapiens) (UniProt Q7L7X3); conditions: at 1 µM
# T2 sequence (whole entry): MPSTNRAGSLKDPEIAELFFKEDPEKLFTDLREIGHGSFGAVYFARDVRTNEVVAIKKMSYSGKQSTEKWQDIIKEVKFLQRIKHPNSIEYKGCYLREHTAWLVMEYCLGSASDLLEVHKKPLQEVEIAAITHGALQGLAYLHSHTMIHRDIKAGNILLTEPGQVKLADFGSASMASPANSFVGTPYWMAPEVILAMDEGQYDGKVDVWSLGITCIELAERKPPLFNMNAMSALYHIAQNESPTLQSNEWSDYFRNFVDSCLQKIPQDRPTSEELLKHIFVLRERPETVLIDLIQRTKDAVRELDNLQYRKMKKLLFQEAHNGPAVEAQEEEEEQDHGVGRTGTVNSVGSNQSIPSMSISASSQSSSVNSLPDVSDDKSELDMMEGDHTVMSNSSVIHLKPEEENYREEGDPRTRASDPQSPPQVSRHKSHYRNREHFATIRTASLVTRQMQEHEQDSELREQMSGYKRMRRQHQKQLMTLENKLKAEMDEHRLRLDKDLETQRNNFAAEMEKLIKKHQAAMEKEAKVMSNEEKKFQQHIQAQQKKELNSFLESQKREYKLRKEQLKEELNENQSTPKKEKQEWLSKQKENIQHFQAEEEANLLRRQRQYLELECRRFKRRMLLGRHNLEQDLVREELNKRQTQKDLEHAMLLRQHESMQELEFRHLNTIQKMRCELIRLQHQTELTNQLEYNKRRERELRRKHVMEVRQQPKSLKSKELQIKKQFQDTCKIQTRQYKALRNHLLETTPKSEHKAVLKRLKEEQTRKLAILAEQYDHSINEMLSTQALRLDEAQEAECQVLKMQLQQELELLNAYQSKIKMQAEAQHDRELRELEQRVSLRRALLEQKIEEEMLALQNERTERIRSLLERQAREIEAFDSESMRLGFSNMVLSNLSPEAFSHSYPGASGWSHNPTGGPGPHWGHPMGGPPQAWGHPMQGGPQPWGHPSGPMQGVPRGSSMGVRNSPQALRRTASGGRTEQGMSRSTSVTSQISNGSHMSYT
# [5] = target: T2, Serine/threonine-protein kinase TAO1 (Homo sapiens); conditions: at 10 µM
# [6] = target: T3, Serine/threonine-protein kinase TAO2 (Homo sapiens) (UniProt Q9UL54); conditions: at 1 µM
# T3 sequence (whole entry): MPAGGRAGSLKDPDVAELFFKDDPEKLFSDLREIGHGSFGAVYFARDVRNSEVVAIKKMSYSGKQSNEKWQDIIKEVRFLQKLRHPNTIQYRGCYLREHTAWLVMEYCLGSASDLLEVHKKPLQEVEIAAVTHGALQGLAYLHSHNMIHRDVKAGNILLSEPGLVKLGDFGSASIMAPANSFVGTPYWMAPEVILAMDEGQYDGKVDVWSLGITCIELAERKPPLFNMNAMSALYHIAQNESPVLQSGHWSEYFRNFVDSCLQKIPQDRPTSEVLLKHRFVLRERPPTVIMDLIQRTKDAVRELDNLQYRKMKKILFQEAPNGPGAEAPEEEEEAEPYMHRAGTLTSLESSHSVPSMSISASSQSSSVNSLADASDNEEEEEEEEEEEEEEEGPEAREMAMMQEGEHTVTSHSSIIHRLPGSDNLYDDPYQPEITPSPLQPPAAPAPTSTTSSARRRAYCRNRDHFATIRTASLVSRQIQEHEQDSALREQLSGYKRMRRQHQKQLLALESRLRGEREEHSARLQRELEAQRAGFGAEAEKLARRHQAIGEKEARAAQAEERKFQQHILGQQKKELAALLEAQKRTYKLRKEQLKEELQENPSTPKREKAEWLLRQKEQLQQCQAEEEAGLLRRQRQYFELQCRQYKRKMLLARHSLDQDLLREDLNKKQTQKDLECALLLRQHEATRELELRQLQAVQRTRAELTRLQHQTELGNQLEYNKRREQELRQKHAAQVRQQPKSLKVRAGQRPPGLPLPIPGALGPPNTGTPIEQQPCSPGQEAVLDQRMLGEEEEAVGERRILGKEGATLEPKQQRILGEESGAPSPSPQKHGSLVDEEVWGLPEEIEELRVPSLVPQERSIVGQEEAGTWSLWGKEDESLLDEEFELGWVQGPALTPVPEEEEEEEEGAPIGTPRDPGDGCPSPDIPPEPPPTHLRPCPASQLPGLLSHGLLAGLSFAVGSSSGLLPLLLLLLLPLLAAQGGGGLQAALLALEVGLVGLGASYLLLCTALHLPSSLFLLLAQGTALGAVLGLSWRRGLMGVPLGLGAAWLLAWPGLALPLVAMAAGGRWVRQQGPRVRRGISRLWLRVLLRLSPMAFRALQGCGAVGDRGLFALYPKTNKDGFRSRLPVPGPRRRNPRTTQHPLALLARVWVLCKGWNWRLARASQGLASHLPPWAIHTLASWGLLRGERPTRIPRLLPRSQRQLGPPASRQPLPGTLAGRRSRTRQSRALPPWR
# [7] = target: T3, Serine/threonine-protein kinase TAO2 (Homo sapiens); conditions: at 10 µM
# [8] = target: T4, Serine/threonine-protein kinase TAO3 (Homo sapiens) (UniProt Q9H2K8); conditions: at 1 µM
# T4 sequence (whole entry): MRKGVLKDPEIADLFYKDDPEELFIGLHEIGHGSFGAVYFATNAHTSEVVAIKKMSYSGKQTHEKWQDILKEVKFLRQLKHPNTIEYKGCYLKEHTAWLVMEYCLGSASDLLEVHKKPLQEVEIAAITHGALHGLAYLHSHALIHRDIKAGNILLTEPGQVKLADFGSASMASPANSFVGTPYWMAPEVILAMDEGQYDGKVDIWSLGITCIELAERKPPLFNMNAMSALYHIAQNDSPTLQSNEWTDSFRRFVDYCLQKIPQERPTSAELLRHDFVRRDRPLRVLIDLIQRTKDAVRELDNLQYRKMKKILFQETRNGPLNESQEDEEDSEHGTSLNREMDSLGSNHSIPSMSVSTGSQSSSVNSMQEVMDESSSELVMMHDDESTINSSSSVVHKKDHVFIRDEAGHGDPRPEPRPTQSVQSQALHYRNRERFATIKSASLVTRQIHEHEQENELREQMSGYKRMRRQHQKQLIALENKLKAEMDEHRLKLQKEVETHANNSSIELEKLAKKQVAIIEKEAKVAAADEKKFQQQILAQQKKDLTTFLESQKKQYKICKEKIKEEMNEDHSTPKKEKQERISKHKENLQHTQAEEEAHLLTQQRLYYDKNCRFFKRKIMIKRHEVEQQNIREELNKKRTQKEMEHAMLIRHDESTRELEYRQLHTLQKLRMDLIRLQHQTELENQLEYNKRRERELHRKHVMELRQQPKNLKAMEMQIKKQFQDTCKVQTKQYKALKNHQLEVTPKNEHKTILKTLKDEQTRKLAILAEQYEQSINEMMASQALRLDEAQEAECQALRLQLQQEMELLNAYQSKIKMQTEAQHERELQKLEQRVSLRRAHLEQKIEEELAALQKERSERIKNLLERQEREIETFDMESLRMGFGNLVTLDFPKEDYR
# [9] = target: T4, Serine/threonine-protein kinase TAO3 (Homo sapiens); conditions: at 10 µM
# [10] = target: T5, Serine/threonine-protein kinase TBK1 (Homo sapiens) (UniProt Q9UHD2); conditions: at 1 µM
# T5 sequence (whole entry): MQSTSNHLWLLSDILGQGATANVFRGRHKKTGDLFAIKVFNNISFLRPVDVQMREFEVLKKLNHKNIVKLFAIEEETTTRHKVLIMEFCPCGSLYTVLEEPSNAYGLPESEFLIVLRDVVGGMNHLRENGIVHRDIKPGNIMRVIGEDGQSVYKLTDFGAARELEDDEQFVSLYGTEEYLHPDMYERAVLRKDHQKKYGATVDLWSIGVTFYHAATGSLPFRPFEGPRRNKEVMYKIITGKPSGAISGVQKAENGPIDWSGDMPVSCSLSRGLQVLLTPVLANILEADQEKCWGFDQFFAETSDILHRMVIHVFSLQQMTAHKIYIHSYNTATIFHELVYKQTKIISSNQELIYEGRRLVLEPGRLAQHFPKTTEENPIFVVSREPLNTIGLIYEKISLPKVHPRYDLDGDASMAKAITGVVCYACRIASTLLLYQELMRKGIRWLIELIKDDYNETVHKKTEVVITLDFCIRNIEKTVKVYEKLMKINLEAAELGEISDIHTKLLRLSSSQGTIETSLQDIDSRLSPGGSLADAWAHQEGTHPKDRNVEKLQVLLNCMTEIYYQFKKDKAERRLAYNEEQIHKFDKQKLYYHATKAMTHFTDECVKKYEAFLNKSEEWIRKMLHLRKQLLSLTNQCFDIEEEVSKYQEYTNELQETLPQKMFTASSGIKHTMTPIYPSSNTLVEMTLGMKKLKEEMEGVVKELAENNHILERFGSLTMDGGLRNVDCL
structure (smiles),measurement,setting,value
COc1ccc(CNc2nc(N(CCO)CCO)nc3c2ncn3C(C)C)cc1,residual activity,[1],114%
same,residual activity,[2],92%
same,residual activity,[3],82%
same,residual activity,[4],96%
same,residual activity,[5],81%
same,residual activity,[6],96%
same,residual activity,[7],95%
same,residual activity,[8],92%
same,residual activity,[9],71%
same,residual activity,[10],69%
